# Screening results from PubChem BioAssay.
# ADAM17 inh: ADAM17 inhibition, QFRET primary screen; P78536; recombinant ADAM17, EDANS/DABCYL FRET peptide cleavage; inhibition, % at 6.95 µM; 0.83% of 370,000 active;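 active = inhibition above the mean of compounds lying between control limits plus 3 SD, set per campaign, cut at about 8.5% in these data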;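 note: 0% = DMSO-only wells as the low control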
# ADAM10 inh: ADAM10 inhibition, QFRET primary screen; O14672; recombinant ADAM10, EDANS/DABCYL FRET peptide cleavage, 3 h; inhibition, % at 7 µM; 0.62% of 370,000 active;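 active = inhibition above a per-campaign cutoff equal to the mean of compounds falling between control-based bounds plus 3 SD, cut at about 20% in these data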;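 note: 0% = DMSO wells while the 100% control is not disclosed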
# Target sequence (O14672 214-748 limits assumed): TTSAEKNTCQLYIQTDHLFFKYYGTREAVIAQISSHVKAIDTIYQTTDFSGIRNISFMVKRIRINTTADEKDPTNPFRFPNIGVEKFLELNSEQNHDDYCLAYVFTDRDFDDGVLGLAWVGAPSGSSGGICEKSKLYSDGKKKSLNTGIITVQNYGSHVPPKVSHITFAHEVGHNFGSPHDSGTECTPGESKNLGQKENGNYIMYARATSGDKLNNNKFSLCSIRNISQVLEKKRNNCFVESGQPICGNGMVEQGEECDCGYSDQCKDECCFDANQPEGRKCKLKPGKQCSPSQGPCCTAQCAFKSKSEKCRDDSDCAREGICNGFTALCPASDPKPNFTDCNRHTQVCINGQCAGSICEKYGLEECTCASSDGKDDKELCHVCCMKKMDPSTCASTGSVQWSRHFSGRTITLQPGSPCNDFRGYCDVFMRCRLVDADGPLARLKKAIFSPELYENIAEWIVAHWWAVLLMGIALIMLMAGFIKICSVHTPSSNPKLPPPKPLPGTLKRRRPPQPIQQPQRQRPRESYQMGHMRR
# KLK7 zymogen act: activators of human kallikrein-7 zymogen | activation, % at 7 µM | purified proKLK7, EDANS-DABCYL substrate fluorescence; 100% is mature enzyme control, 0% vehicle | P49862 | AID 652039 | 0.9% of 370,000 active;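 active = activation above the mean of all tested compounds plus 3 SD, computed per campaign excluding outliers beyond control limits, cut at about 13% in these data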
# Ecoli rRNA inh: inhibits bacterial ribosomal RNA function over humanized ribosomes; 1.6% of 350,000 active; GFP signal change (wild-type ribosome), % (concentration not given with the values); E. coli WT GFP vs humanized-ribosome RFP mutants, fluorescence, 24 h; active compounds read low; DMSO median 0, no signal -100;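 active = significant combined selectivity score with lowered wild-type GFP, culture density cut under 30%, mutant RFP and density less affected; inactive = any of these conditions unmet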
# FGF22 binding: binders of recombinant human FGF22 by thermal shift | Q9HCT0 | SYPRO orange fluorescence; percent of sucrose octasulfate shift, DMSO zero | activity (Tm shift, normalised), % at 9.99 µM | 1.5% of 340,000 active | AID 651658;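 active = mean Tm shift, scaled 0 neutral to 100 positive control, at about 1.3% or above, every replicate too, limit read from the data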
# Target sequence (Q9HCT0 whole entry, looked up): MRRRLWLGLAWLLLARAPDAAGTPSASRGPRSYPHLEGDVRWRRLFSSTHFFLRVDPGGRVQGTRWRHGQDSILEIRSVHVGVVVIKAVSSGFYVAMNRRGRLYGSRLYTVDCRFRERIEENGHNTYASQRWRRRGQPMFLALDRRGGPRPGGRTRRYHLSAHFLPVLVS
# KLK7 act conf: proKLK7 activation, confirmation; purified proKLK7, EDANS-DABCYL substrate fluorescence; scaled: vehicle 0, mature enzyme 100; 68% of 3,200 active; activation, % at 7 µM; shares compounds with KLK7 zymogen act;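 active = activation, as change over the incubation, above the mean of all tested compounds plus 3 SD, cut at about 13% in these data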
# EDANS-DABCYL int: counter-screen for kallikrein-7 activators: EDANS-DABCYL optical interference | shares compounds with KLK7 zymogen act | activation, % at 7 µM | EDANS-DABCYL substrate fluorescence interference, no enzyme, 4 h; solvent 0%, active enzyme control 100% | 80% of 3,200 active;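 active = activation above the all-compound mean plus 3 SD, ignoring values outside control-based bounds, cut at about 4.8% in these data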;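 note: value is the 4 h activation minus the activation read at time zero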
# * = called active by the depositor; i = inactive; . = not tested or not shown. Only some compounds are listed: those with a hit (about 3.8% of all), similar ones and a draw of the others.
SMILES,ADAM17 inh,ADAM10 inh,KLK7 zymogen act,Ecoli rRNA inh,FGF22 binding,KLK7 act conf,EDANS-DABCYL int
CCc1cc2c(nc1CC)CCCN2C,-114.8,-421.6,29.5*,15.5,41.4,-47.3,-45.5
COC(=O)Cc1c(C)c2ccc(O)c(CN3CCCC(C)C3)c2oc1=O (stereo unspecified),i,i,52.6*,.,.,76.1*,74.6*
CCCNC(=O)[C@@H]1[C@@H](CO)[C@@H]2Cn3c(ccc(-c4ccccc4F)c3=O)[C@H]1N2CCC,.,.,.,-0.2,.,.,.
O=C(CNC(=O)OCc1ccccc1)Oc1ccc2ccc(=O)oc2c1,i,i,56.1*,10.0,0.2,183.1*,261.2*
CCCNC(=O)Nc1ccc2c(c1)C(=O)N(C)C[C@@H](OC)[C@@H](C)CN(Cc1ccccn1)[C@H](C)CO2,.,.,.,0.9,.,.,.
O=C(C[C@@H]1C=C[C@H](NC(=O)C2CCOCC2)[C@H](CO)O1)NCC1CC1,.,.,.,4.6,0.3,.,.
CN(CCC#N)C(=O)COC(=O)c1cc(Cl)cc(Cl)c1N,-473.4,i,16.1*,-0.6,42.2,11.8,11.3*
CCN1CCCC1Cn1cnc2c([nH]c3ccc(OC)cc32)c1=O (stereo unspecified),-154.1,-444.8,23.8*,11.1,0.3,9.4,10.3*
Cc1noc(C)c1CSCC(=O)N(C)CC(=O)Nc1ccc(Cl)c(Cl)c1,1.1,1.5,-0.3,-14.6,-0.3,.,.
C[C@H](O)C(=O)C1=Nc2c(nc(N)[nH]c2=O)NC1,-259.9,i,16.4*,1.3,0.1,28.1*,33.4*
COc1ccc(NC(=O)c2cccs2)cc1OC,-6.5,5.2,0.7,.,.,.,.
CC(=O)Nc1ccc(-c2cc(C(=O)O)c3ccc(C)cc3n2)cc1,-283.3,i,17.1*,.,-0.1,17.3*,27.5*
COc1ccccc1NC(=O)COC(=O)c1[nH]c(=O)[nH]c(=O)c1N,-17.1,-73.1,84.2*,.,-0.1,119.6*,120.7*
COCCNC(=O)C[C@H]1C[C@H]2c3cc(NC(=O)C4CCC4)ccc3O[C@H]2[C@H](CO)O1,.,.,.,2.8,0.2,.,.
CCCN1CCN(CCCNC(=S)Nc2ccc3nc(N4CCN(CC)CC4)cc(C)c3c2)CC1,-32.0,-87.1,4.6,-0.1,-0.1,.,.
O=C(O)c1cc(N=Cc2c(O)c3ccccc3oc2=O)ccc1O,-33.5,-91.6,149.6*,4.9,0.0,398.3*,354.6*
O=C(C1CCOCC1)N1[C@H](CO)[C@H](c2ccccc2)C12CN(Cc1cncnc1)C2,.,.,.,3.2,.,.,.
COc1cc2c(cc1OC)CN(Cc1cc(=O)n3cc(C)ccc3n1)CC2,-246.1,i,32.7*,.,.,28.9*,33.3*
C[C@@H]1CCCCO[C@H](CN(C)C(=O)Nc2ccc3c(c2)OCO3)[C@H](C)CN([C@H](C)CO)C(=O)c2cc(NC(=O)CCCN(C)C)ccc2O1,.,.,.,-1.2,-0.3,.,.
COc1ccccc1CCC(=O)Nc1ccc2c(c1)c(=O)n(C)n2C,i,i,26.7*,6.1,0.1,16.0*,17.1*
Cc1ccc(-c2[nH]c(-c3ccc(C(=O)O)cc3)nc2-c2ccccc2)cc1,i,i,32.7*,-13.1,0.1,67.2*,68.6*
N#C[C@H]1[C@@H](c2ccccc2-c2ccc(F)cc2)[C@@H](CO)N1C(=O)NC1CCCC1,.,.,.,-5.6,.,.,.
CC(C)(O)C#Cc1ccc(C(=O)N2CCN(c3ccc([N+](=O)[O-])cc3)CC2)cc1,3.5,-2.5,0.6,-2.5,-0.1,.,.
COc1cc2c(cc1OC)C(C1C(=O)CCCC1=O)N(C(=O)CCl)CC2 (stereo unspecified),-285.8,i,190.9*,15.1,-0.2,6.4,9.2*
CCCCc1cc(=O)oc2c(CN(C)C)c(O)c(Cl)cc12,i,i,66.9*,.,.,64.8*,85.9*
SMILES,ADAM17 inh,ADAM10 inh,KLK7 zymogen act,Ecoli rRNA inh,FGF22 binding,KLK7 act conf,EDANS-DABCYL int
COc1ccccc1NC(=O)c1cc2c(s1)-c1ccccc1S(=O)(=O)C2,-26.1,-55.1,14.9*,4.8,0.1,-18.9,-31.5
Cc1c(CCC(=O)O)c(=O)oc2cc(O)ccc12,i,i,39.5*,.,.,66.1*,78.5*
COCCCNC(=O)C[C@H]1C[C@H](C(=O)N2CCCCC2)[C@@]2(C)c3[nH]c4cc(-c5ccco5)ccc4c3CCN2C1=O,-132.2,-447.8,170.0*,8.8,-0.4,87.9*,114.1*
CO[C@@H](C(=O)N(C)C[C@@H]1OCc2ccccc2-c2c(n(C)c3ccccc23)C(=O)N([C@@H](C)CO)C[C@H]1C)c1ccccc1,.,.,.,-1.1,.,.,.
O=C(Nc1ccccc1F)N1CCCCN2[C@H](CO)[C@@H](c3ccc(C4=CCCCC4)cc3)[C@H]2C1,.,.,.,.,0.5,.,.
COc1ccc(N2CCN(c3oc(COc4ccccc4Cl)nc3C#N)CC2)cc1,-0.7,4.4,0.0,.,.,.,.
Cc1ccc(-c2c(C#N)c(N)n(-c3ccc(C)cc3)c(=O)c2C#N)cc1,1.3,-4.0,20.7*,.,.,186.7*,270.4*
COc1ccc2c3c([nH]c2c1)[C@H](CO)N(Cc1ccc(F)cc1)CC31CN(Cc2ccccn2)C1,.,.,.,1.2,0.0,.,.
COC(=O)c1ccc(COc2ccc3ccc(=O)oc3c2)o1,-36.7,-129.3,-0.7,10.9,0.0,.,.
CCN(CC)CCN1C(=O)c2ccccc2NC1c1ccc(Br)cc1 (stereo unspecified),-268.2,i,60.8*,10.4,42.3,12.3,23.2*
C#CCNC(=O)C1=C[C@H](c2cn(C(C)=O)c3ccccc23)C[C@H](OCCCCO)O1,.,.,.,.,-0.5,.,.
Cc1ccc(C2C=C(c3ccccc3)Nc3nc(N4C(=O)CCC4=O)nn32)cc1 (stereo unspecified),-62.1,-174.6,90.8*,-6.9,.,-53.1,-89.5
CCC(=O)N1CC[C@H]2[C@@H]1c1cc(-c3ccc(F)cc3)ccc1N(C)[C@H]2CO,.,.,.,2.6,0.0,.,.
CCc1ccc2c(c1)NC(=O)C2(C)Cc1ccc(F)cc1 (stereo unspecified),2.0,1.7,3.9,-31.8,0.1,.,.
CCCCNC(=S)N/N=C/c1ccccc1F,1.6,3.7,-0.6,-11.2,0.0,.,.
CN(C)CCNc1oc(-c2cccc(Cl)c2)nc1C#N,-107.7,-496.6,59.0*,.,.,31.3*,33.6*
Cc1cc(N2CCCC2)nc2ccc(NC(=S)NCCCN3CCC(C)CC3)cc12,-55.3,-234.2,14.8*,16.1,0.2,34.3*,45.0*
CO[C@H]1CN(C)C(=O)c2cc(NC(=O)c3ccccc3)ccc2OC[C@@H](C)N(C(=O)C2CC2)C[C@H]1C,.,.,.,-2.5,-0.1,.,.
C#CCN(C[C@@H]1[C@@H](OC(=O)NCc2ccccc2F)[C@@H](OC(=O)NCc2ccccc2F)Cn2c(=O)n(CCCCCC)c(=O)n21)S(=O)(=O)c1ccc(C)cc1,2.6,0.3,0.5,16.9,0.8,.,.
COCC(=O)N(C)C[C@H]1Oc2cc(-c3ccccc3F)ccc2S(=O)(=O)N([C@@H](C)CO)C[C@H]1C,.,.,.,0.2,0.3,.,.
Nc1cc2nn(-c3ccccc3)nc2cc1Cl,-181.6,i,20.6*,0.7,-0.4,-50.4,-39.4
CCN1C(=O)c2cccc3c(S(=O)(=O)N4CCNCC4)ccc1c23,-206.4,i,171.0*,.,0.0,57.0*,67.6*
COCCCNC(=O)c1nnn2c1nc(N)c1cc(Cl)ccc12,-82.0,-339.1,14.7*,3.9,-0.1,40.2*,39.8*
Cn1c(-c2cc3ccc(OC(=O)C(C)(C)C)cc3oc2=O)nc2ccccc21,-273.1,i,34.4*,.,.,62.2*,60.0*
Oc1[nH]c2ccc(Br)cc2c1N=NC(=S)Nc1ccc(F)cc1,-2.0,4.1,0.4,5.4,0.5,.,.
